PubChem BioAssay (NCI)
Several values for one entry are separate records, joined by “and”; a condition that tells them apart may be missing. Identical values can stand only once. The panel holds about 83,000 compounds, 20% with a hit somewhere; the sample as a whole holds those more often.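 96-well plates, one dose, 48 hours. Percent growth reported; active if below 10.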 Activity calls are given as the source filed them.

Assays:
Assay in all cases: NCI-60 one-dose screen, 48 h (100 = growth as untreated, 0 = no growth, -100 = all killed)
T-47D breast = conditions: 10 µM unless noted
BT-549 breast = conditions: 10 µM unless noted
MDA-MB-435 melanoma = conditions: 10 µM unless noted
SW-620 colon = conditions: 10 µM unless noted
MCF7 breast = tested on: MCF7 breast
HCT-116 colon = conditions: 10 µM unless noted
HCC-2998 colon = conditions: 10 µM unless noted
KM12 colon = conditions: 10 µM unless noted

| Compound | growth (T-47D breast) | growth (BT-549 breast) | growth (MDA-MB-435 melanoma) | growth (SW-620 colon) | growth (MCF7 breast; 10 µM unless noted) | growth (HCT-116 colon) | growth (HCC-2998 colon) | growth (KM12 colon) | growth (MCF7 breast; 10 µM) | growth (MCF7 breast; 100 µM) |
| --- | --- | --- | --- | --- | --- | --- | --- | --- | --- | --- |
| C[C@]12CCc3c(ccc4cc(O)ccc34)[C@@H]1C[C@H](O)[C@@H]2O | 98.8% (inactive) | 94.7% (inactive) | 99% (inactive) | 96.4% (inactive) | 132% (inactive) | 104% (inactive) | 109% (inactive) | 108% (inactive) | – | – |
| C=C1CCC2C3(C)COC(c4ccc(NC(C)=O)cc4)OC3CCC2(C)C1C/C=C1/C(=O)OCC1O (stereo not drawn) | 29.4% (inactive) | 59.8% (inactive) | 60.5% (inactive) | 77.3% (inactive) | 42.5% (inactive) | 34.1% (inactive) | 59.1% (inactive) | 51.7% (inactive) | – | – |
| O=C1/C(=C/c2ccc(-c3cccc(C(F)(F)F)c3)o2)SC(=S)N1CCc1ccc(O)cc1 | 53.8% (inactive) | 75.7% (inactive) | 52.6% (inactive) | 86.1% (inactive) | 84.9% (inactive) | 76% (inactive) | 107% (inactive) | 54.9% (inactive) | – | – |
| COc1ccc(Oc2nc(Nc3ccc(N4CCOCC4)cc3)ncc2NC(=O)c2cc(OC)cc(OC)c2)cc1 | 93.6% (inactive) | 90.1% (inactive) | 40.4% (inactive) | 71.4% (inactive) | 76.9% (inactive) | 87.9% (inactive) | 98.4% (inactive) | 79.3% (inactive) | – | – |
| CC(C)(C)CC(N)=O | – | 75.3% (inactive) | 109% (inactive) | 102% (inactive) | – | 93.6% (inactive) | 106% (inactive) | 109% (inactive) | 85.9% (inactive) | 85.2% (inactive) and 8.62% (active) |
| Cc1cccc(Cc2cnc(NC(=O)CCCOc3ccc(Cl)cc3)s2)c1 | 33.5% (inactive) | 61.5% (inactive) | -53.2% (active) | 25% (inactive) | 20% (inactive) | 16.4% (inactive) | 48.9% (inactive) | 21.8% (inactive) | – | – |
| O=C(NNc1ccccc1)c1ncc[nH]1 | 43.6% (inactive) | 101% (inactive) | 24.2% (inactive) | 60.7% (inactive) | 56.5% (inactive) | 64.4% (inactive) | 60.6% (inactive) | 29.5% (inactive) | – | – |
| CC1(C)C(N)=Nc2cc(OCCCCN3Cc4ccccc4C3)c(OCC3CC3)cc21 | 37.7% (inactive) | 83.7% (inactive) | 71.9% (inactive) | 92.8% (inactive) | 48.5% (inactive) | 47% (inactive) | -0.545% (active) | 96% (inactive) | – | – |
| COc1cc(NS(=O)(=O)C(C)C)cc(-c2cc(-c3ccc(N4CCNCC4)cc3)cnc2N)c1 | 81.9% (inactive) | 78.4% (inactive) | 92.5% (inactive) | 82% (inactive) | 81.2% (inactive) | 14.2% (inactive) | 80.5% (inactive) | 48.3% (inactive) | – | – |
| C#CCOc1cccc(Nc2ncc3ncn(C4CCN(C(=O)CCl)C4)c3n2)c1 (stereo not drawn) | -10.5% [6.25 µM] (active) | 29.3% [6.25 µM] (inactive) | 35.2% [6.25 µM] (inactive) | -41.4% [6.25 µM] (active) | 8.03% [6.25 µM] (active) | 0.194% [6.25 µM] (active) | 74.9% [6.25 µM] (inactive) | 87.5% [6.25 µM] (inactive) | – | – |
| Nc1c(C(=O)Nc2ccncc2)sc2nc3c(cc12)CCCCCCCC3 | -71.2% (active) | -60.8% (active) | -89.9% (active) | -69.2% (active) | -83.4% (active) | -76.3% (active) | -54.3% (active) | -80.4% (active) | – | – |
| O=C(/C=C/c1ccc([N+](=O)[O-])cc1)c1ccccc1 | 60.2% (inactive) | 93.6% (inactive) | 89.3% (inactive) | 72.1% (inactive) | 20.2% (inactive) | 17% (inactive) | 102% (inactive) | 57% (inactive) | – | – |
| CN(C)C(=O)c1cc2cnc(Nc3ccc(-c4csc5c(=S)cc(N6CCOCC6)oc45)cc3)nc2n1C1CCCC1 | -3.44% (active) | 9.89% (active) | 17.3% (inactive) | 4.89% (active) | -5.27% (active) | 2.89% (active) | 8.51% (active) | 6.53% (active) | – | – |
| Nc1nc(N)c2c(n1)NC(c1ccc(Cl)cc1)CC(c1cccc(Nc3ccncc3)c1)=N2 (stereo not drawn) | 77.6% (inactive) | 110% (inactive) | 42.7% (inactive) | 30% (inactive) | 49.4% (inactive) | 21.9% (inactive) | 72.1% (inactive) | 63.7% (inactive) | – | – |
| Nc1ccccc1SC(CC(=O)c1ccccc1)c1ccc([N+](=O)[O-])cc1 (stereo not drawn) | 93.5% (inactive) and 78.4% (inactive) | 83.6% (inactive) and 86.4% (inactive) | 101% (inactive) and 87.2% (inactive) | 51.9% (inactive) and 45.8% (inactive) | 33% (inactive) and 21.6% (inactive) | -87.1% (active) and -80.5% (active) | 101% (inactive) | 79.1% (inactive) and 31.5% (inactive) | – | – |
| COc1ccc(-c2nn3c(-c4cc(F)c(Cl)cc4Cl)nnc3s2)cc1 | 50.3% (inactive) | 54.3% (inactive) | 3.5% (active) | 20.8% (inactive) | 18.3% (inactive) | 20.9% (inactive) | 42.1% (inactive) | 46.8% (inactive) | – | – |
| COc1cc(Cl)cc(-c2nn(C(=O)NS(=O)(=O)c3ccc(Cl)cc3)cc2-c2ccncc2)c1 | 90.8% (inactive) | 41.2% (inactive) | 87.5% (inactive) | 114% (inactive) | 102% (inactive) | 95.2% (inactive) | 99.3% (inactive) | 92.9% (inactive) | – | – |
| c1ccc(Cc2cccc[n+]2C(c2ccccc2)c2ccccc2)cc1 | 3.66% (active) | 29.8% (inactive) | 40% (inactive) | 81.2% (inactive) | 34.6% (inactive) | 49.2% (inactive) | 40.7% (inactive) | 42.4% (inactive) | – | – |
| COc1ccc(C(CC(=O)c2ccc3c(c2)OCO3)C(=O)O)cc1OC (stereo not drawn) | 104% (inactive) and 91.9% (inactive) | 115% (inactive) and 106% (inactive) | 108% (inactive) and 102% (inactive) | 100% (inactive) and 108% (inactive) | 100% (inactive) and 96.6% (inactive) | 119% (inactive) and 97.1% (inactive) | 104% (inactive) and 105% (inactive) | 110% (inactive) and 95.7% (inactive) | – | – |
| Cc1c(O)c(O)cc2c3c(oc12)CC(c1ccc2c(c1)OCO2)CC3=O (stereo not drawn) | 67.4% (inactive) | 74.6% (inactive) | 105% (inactive) | 81.7% (inactive) | 73.6% (inactive) | 90.2% (inactive) | 101% (inactive) | 90.9% (inactive) | – | – |
| O=C(CCCOc1ccc(Br)cc1)Nc1ncc(Cc2ccc(F)cc2)s1 | 58% (inactive) | 82% (inactive) | -27.2% (active) | 58.2% (inactive) | 23.7% (inactive) | 36.6% (inactive) | 73.9% (inactive) | 36.2% (inactive) | – | – |
| Fc1ccccc1-c1cnn2cc(-c3ccccc3)cnc12 | 98.1% (inactive) | 98.7% (inactive) | 75.6% (inactive) | 92.2% (inactive) | 68.1% (inactive) | 91.3% (inactive) | 92.8% (inactive) | 59.3% (inactive) | – | – |
| COC1/C=C/OC2(C)Oc3c(C)c(O)c4c(O)c(c(C=NOC(c5ccccc5)c5ccccc5)c(O)c4c3C2=O)NC(=O)/C(C)=C/C=C/C(C)C(O)C(C)C(O)C(C)C(OC(C)=O)C1C (stereo not drawn) | -82.7% (active) | 32.7% (inactive) | 11.5% (inactive) | 18.3% (inactive) | 10.9% (inactive) | 10.9% (inactive) | -38.8% (active) | 5.8% (active) | – | – |
| COC(=O)c1[nH]nc(OC)c1C1(C(C#N)c2nc3ccccc3s2)CCCc2ccccc21 (stereo not drawn) | 84.1% (inactive) | 88.2% (inactive) | 104% (inactive) | 104% (inactive) | 84.8% (inactive) | 104% (inactive) | 102% (inactive) | 97% (inactive) | – | – |
| Cc1oc2c(Cc3ccc(NC(=O)c4ccc(Cl)cc4)cc3)ncnc2c1C(=O)NO | 96.8% (inactive) | 103% (inactive) | 92.5% (inactive) | 105% (inactive) | 91.1% (inactive) | 98% (inactive) | 97.9% (inactive) | 95.9% (inactive) | – | – |
| CC[C@H](C)[C@H](NC(=O)[C@@H](N)CCC(N)=O)C(=O)N[C@@H](Cc1ccc(O)cc1)C(=O)N[C@@H](CCCCN)C(=O)N[C@@H](CCCCN)C(=O)N[C@@H](Cc1ccc(O)cc1)C(=O)N[C@@H](CCCNC(=N)N)C(=O)N[C@H](C(=O)N[C@@H](Cc1c[nH]c2ccccc12)C(=O)N[C@@H](Cc1ccc(O)cc1)C(=O)N[C@@H](CCCNC(=N)N)C(=O)N[C@@H](CCCCN)C(=O)N[C@@H](C)C(=O)N[C@@H](Cc1c[nH]c2ccccc12)C(=O)N[C@@H](CCCCN)C(=O)N[C@H](C(=O)N[C@@H](CC(C)C)C(=O)NCC(=O)N[C@@H](CCCCN)C(=O)N[C@H](C(N)=O)C(C)C)C(C)C)[C@@H](C)O | -47% (active) | 16.3% (inactive) | 17.9% (inactive) | 47.2% (inactive) | -68.3% (active) | 28.7% (inactive) | 87.5% (inactive) | -33% (active) | – | – |
